High-throughput results deposited in PubChem BioAssay by several laboratories.
This is a sample that favours compounds with a hit; in the whole collection about 4.6% have one here.
HIF-2a block – HIF-2a inhibition; 786-0 RCC cells HIF-2a reporter, luciferase luminescence, overnight; inhibition, % at 18.8 µM; 360,000 compounds, 0.72% hits; AID 624352;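 active = inhibition of the luminescence signal of 40% or more relative to plate controls, in a single-dose primary screen at 18.75 µM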
ABHD5 PLIN5 PPI – ABHD5-PLIN5 protein interaction inhibition; Q00G26+Q8WTS1; Split G. princeps luciferase complementation, luminescence, 4 h; inhibition, % at 4 µM; 360,000 compounds, 0.78% hits; AID 602281;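 active = inhibition above the mean inhibition across every tested compound plus 3 SD, cut at about 22% in these data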;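 also: 0% = DMSO only wells and the 100% control is not disclosed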
CF NFkB block – inhibitors of cystic fibrosis induced NF-kB. KKLEB NF-kB-GFP reporter, PAF-induced, GFP fluorescence overnight. inhibition, % at 5 µM. 360,000 compounds, 0.86% hits;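 active = at least 50% inhibition at 5 µM, scaled per plate between neutral and stimulator controls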;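 also: PAF is a Pseudomonas aeruginosa culture filtrate used as stimulus; plate controls were PAF-stimulated DMSO wells for no effect and unstimulated DMSO wells for full effect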
Peg3 prom inh – inhibitors of Peg3 promoter; 360,000 compounds, 1.7% hits; AID 588405; inhibition, % at 20 µM; HeLa PEG-Prom luciferase reporter, luminescence, overnight;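 active = inhibition of at least 50% at 20 µM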
KKLEB tox – reduces viability of KKLEB cystic fibrosis airway cells; 360,000 compounds, 0.36% hits; KKLEB CF airway cells viability, ATPlite luminescence, overnight; stronger effect = lower value; cells stimulated with P. aeruginosa culture filtrate; activity change (cytotoxicity), % at 5 µM;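 active = corrected activity change at or below -50% at 5 µM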
Mdm2 MdmX PPI – human Mdm2/MdmX binding inhibition; O15151+Q00987; SaOS-2 split-luciferase Mdm2/MdmX complementation, luminescence; inhibition, % at 8 µM; 330,000 compounds, 3% hits; AID 485346;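 active = inhibition of at least 50% at 8 µM in the primary screen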
Target sequence (O15151 whole entry, looked up): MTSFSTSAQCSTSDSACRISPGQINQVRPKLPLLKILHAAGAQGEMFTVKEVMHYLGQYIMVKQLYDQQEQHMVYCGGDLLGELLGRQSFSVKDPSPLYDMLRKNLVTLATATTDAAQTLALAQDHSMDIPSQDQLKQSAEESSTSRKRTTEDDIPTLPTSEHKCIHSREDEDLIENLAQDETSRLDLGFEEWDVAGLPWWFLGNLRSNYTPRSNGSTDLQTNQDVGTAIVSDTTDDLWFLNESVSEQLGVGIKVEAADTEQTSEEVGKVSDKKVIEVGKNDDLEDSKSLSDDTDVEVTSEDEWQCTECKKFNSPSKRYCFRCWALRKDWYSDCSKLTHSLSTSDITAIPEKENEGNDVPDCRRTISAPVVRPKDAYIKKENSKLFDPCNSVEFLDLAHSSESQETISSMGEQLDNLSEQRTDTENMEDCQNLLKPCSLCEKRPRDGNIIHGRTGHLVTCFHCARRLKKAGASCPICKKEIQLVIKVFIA
Target sequence (Q00987 whole entry, looked up): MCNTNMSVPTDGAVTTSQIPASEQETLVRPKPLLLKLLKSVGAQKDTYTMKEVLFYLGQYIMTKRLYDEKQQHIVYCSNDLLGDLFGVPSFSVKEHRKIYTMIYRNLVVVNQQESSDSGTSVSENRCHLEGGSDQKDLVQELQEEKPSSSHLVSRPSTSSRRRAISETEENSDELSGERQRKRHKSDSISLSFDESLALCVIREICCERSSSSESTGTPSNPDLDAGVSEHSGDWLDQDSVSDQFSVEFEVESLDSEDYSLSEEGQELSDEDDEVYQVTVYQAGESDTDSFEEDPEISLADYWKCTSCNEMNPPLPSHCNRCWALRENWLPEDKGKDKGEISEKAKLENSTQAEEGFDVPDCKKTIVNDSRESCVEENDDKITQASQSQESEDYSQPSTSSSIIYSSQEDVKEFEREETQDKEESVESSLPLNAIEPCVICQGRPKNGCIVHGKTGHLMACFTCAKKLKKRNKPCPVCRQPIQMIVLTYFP
Mdm2 MdmX conf – confirmation of human Mdm2/MdmX interaction inhibitors | Mdm2-MdmX binding, luminescent assay | 10,000 compounds, 55% hits | shares compounds with Mdm2 MdmX PPI | inhibition, % at 8 µM; in the data active = inhibition above about 40%
FLuc counter – counter-screen for Mdm2/MdmX inhibitors: full-length luciferase. 6,200 compounds, 77% hits. shares compounds with Mdm2 MdmX PPI. SaOS-2 full-length luciferase counterscreen, luminescence. inhibition, % at 8 µM;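 active = mean inhibition at 8 µM reaching about 37%, which flags the compound as non-specific, limit read from the data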;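 also: p53-null SaOS-2 cells with luciferase driven by a doxycycline-inducible promoter; compound on cells about two nights before reading with doxycycline added after day one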
Active calls of the source: *; x = no result given.

SMILES	HIF-2a block	ABHD5 PLIN5 PPI	CF NFkB block	Peg3 prom inh	KKLEB tox	Mdm2 MdmX PPI	Mdm2 MdmX conf	FLuc counter
O=[N+]([O-])c1cc(C(F)(F)F)cc([N+](=O)[O-])c1NCCNC(=S)Nc1ccc(Cl)c(Cl)c1	8	-11	42	53*	-29	90*	46*	55*
CCOc1ccccc1C(=O)N[C@H](C(=O)OCC(=O)Nc1nnc(-c2ccccc2)o1)C(C)C	17	-2	-2	-3	4	x	x	x
O=C(CSc1n[nH]c(-c2ccccn2)n1)Nc1cccc(Cl)c1	2	-5	23	38	0	60*	53*	40*
CCCC#Cc1ccc2c(c1)O[C@H](CN(C)C(=O)CC1CC1)[C@H](C)CN([C@@H](C)CO)S2(=O)=O	10	-1	19	15	-6	x	x	x
Cc1oc2c(Cl)c(Cl)c(O)c(CN(C)C)c2c1C(=O)c1ccc(Cl)cc1	21	1	51*	-7	13	59*	66*	27
O=C(O)c1cccc(Nc2ccc([N+](=O)[O-])c3nonc23)c1	17	16	4	-4	-20	25	x	x
C#CCn1c(=NC(=O)c2ccc(S(=O)(=O)N3CCc4ccccc4C3)cc2)sc2cc(S(N)(=O)=O)ccc21	-7	-1	52*	103*	-53*	86*	55*	23
C#CCOc1ccc(CNC[C@H]2O[C@@H](n3ccc(=O)[nH]c3=O)[C@H](O)[C@@H]2O)cc1	9	1	5	6	4	x	x	x
Cc1sc2ncnc(N/N=C/c3cccc(O)c3)c2c1C	-236	0	-2	-237	-3	-12	x	x
Cc1cc(C)cc(C(=O)Oc2cc(C)[nH]c(=O)c2[N+](=O)[O-])c1	2	-1	5	0	9	5	x	x
COc1cc(OC)c(/C=C2\SC(=O)N(CC(=O)Nc3ccccc3F)C2=O)c(OC)c1	30	-3	24	47	-16	57*	34	73*
Cc1ccc(NC(=O)c2ccc(Nc3c([N+](=O)[O-])cc([N+](=O)[O-])cc3[N+](=O)[O-])cc2)cc1	22	5	-85	32	23	79*	8	x
CN1OC[C@@H]2CN(Cc3cc(Cl)cc(Cl)c3)[C@H](c3cccc(Br)c3)C[C@@H]21	17	4	6	24	5	x	x	x
COc1ccc(-c2oc3cc(O)c(OC)c(O)c3c(=O)c2OC)cc1	-88	-3	-7	-60	11	27	x	x
O=C(CCC(=O)OCC(F)(F)C(F)F)Nc1ccc(F)cc1F	20	5	-8	12	-12	-22	x	x
COc1ccc([C@H]2CC(=O)C=C(c3ccc(OC)cc3OC)C2)cc1	-148	-4	29	-144	-12	51*	34	98*
COc1cc(C(=O)Nc2c(C(=O)O)[nH]c3ccc(Br)cc23)cc(OC)c1OC	8	-6	-2	-7	10	-7	x	x
C[C@H](NC(=O)c1[nH]cnc1C(=O)Nc1ccc(Cl)cc1)C(=O)OC(C)(C)C	-10	-4	-5	21	-3	50*	30	x
Cc1ccccc1-c1cnc(C(O)c2ccc(Cl)cc2)[nH]1 (stereo not drawn)	-117	-11	0	-56	-9	x	x	x
Cc1ccc(-n2c(N)c(C(=O)Nc3c(C)n(C)n(-c4ccccc4)c3=O)c3nc4ccccc4nc32)cc1C	x	x	x	x	x	51*	28	x
COc1ccc(NC(=O)Cc2c(SC)c3ccccc3n2Cc2ccccc2)cc1	16	1	37	10	-30	69*	40	90*
Cc1ccc(NC(=O)CN(C)C(=O)Cn2ccsc2=N)cc1	20	0	3	2	-6	-6	x	x
CC(C)CC(N)c1csc(Nc2ncccn2)n1 (stereo not drawn)	-8	4	11	8	-7	x	x	x
Cc1ccc(CNC(=O)c2ccc3c(=O)n4c(-c5ccc(C)cc5)csc4nc3c2)cc1	12	-2	33	-3	-48	57*	44*	90*
CCN(CC)S(=O)(=O)c1cccc2cccnc12	4	-4	9	3	3	-11	x	x
SMILES	HIF-2a block	ABHD5 PLIN5 PPI	CF NFkB block	Peg3 prom inh	KKLEB tox	Mdm2 MdmX PPI	Mdm2 MdmX conf	FLuc counter
CCCn1c(=O)c2c(nc3n2CCCN3CCc2ccccc2)n(C)c1=O	14	5	4	31	4	6	x	x
C=CC1CN(C(=O)OCC(Cl)(Cl)Cl)C2CC3c4ccc(OC)cc4NC3C3CC1C2CO3 (stereo not drawn)	-2	-6	-6	36	-1	57*	-5	x
Cc1nn(-c2nc3ccccc3s2)c(C)c1Oc1ccccc1O	-124	-6	-5	-314	-2	77*	66*	87*
Cc1nc(N2CCN(c3ccccn3)CC2)c2c(C)c(C(=O)Nc3c(C)cc(Br)cc3C)sc2n1	-2	0	6	31	-20	59*	30	x
CSc1ncccc1C(=O)N1CCC(C)(C(=O)O)C1 (stereo not drawn)	9	-6	-17	1	16	x	x	x
Clc1ccc(C2=Nn3c(nnc3-c3n[nH]c4c3CCC4)SC2)cc1Cl	-103	0	-50	35	-18	89*	69*	34
CC1CCC(NC(=O)c2cccc(S(=O)(=O)NCc3ccccc3)c2)CC1 (stereo not drawn)	-16	-1	-1	1	0	37	x	x
COc1ccc(/C=N\NC(=O)c2c(C)nc3ccc(Br)cn23)cc1	-2	8	36	17	-19	59*	52*	49*
O=c1cc(C(F)(F)F)nc(SC/C=C/c2ccccc2)[nH]1	-51	0	18	-8	8	-2	x	x
Cc1c(C(=O)N2CCC(C)CC2)sc2ncnc(N3CCN(c4ccccc4)CC3)c12	-27	-2	7	24	4	x	x	x
C[C@@H]1CN([C@H](C)CO)C(=O)c2c(c3ccccc3n2C)-c2ccccc2CO[C@H]1CN(C)Cc1ccccc1	-27	-4	22	1	-13	x	x	x
Cc1nnc(SCC(=O)NC2CCCC2)n1-c1ccccc1	7	-8	14	-19	-12	15	x	x
CC(C)(C)C1CCC(CN2C(Nc3ccccc3)=NC[C@@H]2Cc2ccccc2)CC1 (stereo partly drawn)	8	13	10	95*	-12	100*	40	47*
c1ccc(N=C2SCCCS2)cc1	-29	1	-7	-4	14	x	x	x
